Data published in PubChem BioAssay (NCI).
Compounds without any hit were thinned out: in the full panel of roughly 79,000, 15% have a hit. Active and inactive are the calls of the source. Rule as the data show it: active = growth inhibition above about 70%; inactive = the rest.

How the values were obtained:
[1] = NCI Yeast Anticancer Drug Screen. Data for the rad50 strain (AID 155);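 also: 0% = growth of vehicle-only cultures of the same strain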; conditions: S. cerevisiae rad50 strain growth inhibition; at 50.0 µM; active compounds read high
Procedure, shortened: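 Genetically altered yeast (DNA repair pathway); compound treatment; growth inhibition vs vehicle ctrl.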

[2] = NCI Yeast Anticancer Drug Screen. Data for the mec2-1 strain (AID 157); conditions: S. cerevisiae mec2-1 strain, at 50.0 µM, active compounds read high
Procedure, shortened: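 Growth inhibition is read against vehicle-treated controls after compound exposure of the mec2-1 yeast strain, which is defective in DNA damage repair or cell cycle control.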

[3] = NCI Yeast Anticancer Drug Screen. Data for the sgs1 mgt1 strain (AID 161);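 also: 0% = growth of cultures given vehicle only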; conditions: S. cerevisiae sgs1 mgt1 strain, at 50.0 µM, active compounds read high
Procedure, shortened: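 Growth of a repair-deficient yeast mutant was monitored after compound treatment and expressed as inhibition relative to vehicle-treated cultures.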

[4] = NCI Yeast Anticancer Drug Screen. Data for the cln2 rad14 strain (AID 165);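 also: 0% = growth equal to vehicle treated cultures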; conditions: S. cerevisiae cln2 rad14 strain, at 50.0 µM, active compounds read high
Procedure, shortened: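 Growth inhibition, relative to vehicle-treated controls, is the read-out. The test organism is a yeast strain with defined genetic alterations, cln2 rad14.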

[5] = NCI Yeast Anticancer Drug Screen. Data for the bub3 strain (AID 167); conditions: S. cerevisiae bub3 mutant strain, at 50.0 µM, active compounds read high
Procedure, shortened: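 Yeast carrying a defined mutation is treated with each compound, and growth is compared with that of vehicle-exposed cells to give inhibition.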

[6] = NCI Yeast Anticancer Drug Screen. Data for the mlh1 rad18 strain (AID 175); conditions: S. cerevisiae mlh1 rad18 strain growth inhibition; at 50.0 µM; active compounds read high
Procedure, shortened: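 Cells of a genetically altered yeast strain, deficient in DNA damage repair, were treated with compound. Their growth was then compared with that of vehicle-treated cultures to give inhibition.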

Measured: growth inhibition

CCCCCCSC#N
inactive: [1] 34.8% | [2] 13.9% | [3] -8.75% | [4] 18.1% | [5] 15.2% | [6] 7.05%

CCOC(=O)C(CCC(C)=O)C(=O)OCC
inactive: [1] -1.25% | [2] 12.8% | [3] -6.15% | [4] 24.6% | [5] 5.65% | [6] -19.1%

CCc1c(O)cc(=O)oc1-c1ccc(OC)c(OC)c1
inactive: [1] 21% | [2] -16.2% | [3] 2.15% | [4] 6.05% | [5] -6.9% | [6] -26.6%

CCN(CC)/N=C\c1c2ccccc2cc2ccccc12
inactive: [1] 19.8% | [2] 11.2% | [3] 7.7% | [4] 9.4% | [5] 13.3% | [6] 60.4%

CC1c2ccccc2-c2ccccc2N1C(=O)c1cccc(C(=O)N2c3ccccc3-c3ccccc3C2C)n1 (stereo unspecified)
inactive: [1] 26.3% | [2] 11.6% | [3] -6.75% | [4] -1.9% | [5] -2.1% | [6] 18.1%

CC(=O)NC(Cc1ccc(C)cc1)C(=O)O (stereo unspecified)
inactive: [1] 3.35% | [2] -3.75% | [3] 20.1% | [4] -3.5% | [5] -3.05% | [6] 1.7%

FC(F)(F)c1cccc(NC(=S)SCc2ccc(Cl)c(Cl)c2)c1
active: [1] 98.3% | [2] 98.8% | [3] 98.8% | [4] 99.1% | [5] 98% | [6] 98.2%

CCOC(=O)NC(=O)c1cn(CCCOC(=O)CCCCCCCCCCC(=O)OCCCn2cc(C(=O)NC(=O)OCC)c(=O)[nH]c2=O)c(=O)[nH]c1=O
inactive: [1] -28.5% | [2] -24.2% | [3] -12.4% | [4] 18.6% | [5] -0.95% | [6] -18.9%

CC1OC(CC(=O)O)CC2=C1C(=O)c1c(O)cccc1C2=O (stereo unspecified)
inactive: [1] -6.3% | [2] -8.3% | [3] 17.2% | [4] 0.6% | [5] -14.2% | [6] 10.2%

OC(c1cc(C(F)(F)F)nc2c(Cl)cc(Cl)cc12)C1CCCCN1 (stereo unspecified)
inactive: [1] 7.2% | [2] -22.4% | [3] -5% | [4] -3.4% | [5] 8.75% | [6] 22.9%

CS(=O)(=O)CC(O)(c1ccc(Cl)cc1)c1ccccn1 (stereo unspecified)
inactive: [1] 11.5% | [2] 0.85% | [3] -6.55% | [4] -21.6% | [5] -0.8% | [6] 3.8%

CC(=O)CC(=O)ON(C)C(C)=O
inactive: [1] -8.85% | [2] 19.2% | [3] -15.8% | [4] 8.45% | [5] -14.3% | [6] -11.6%

CCc1ccc(NC(=S)NC(=O)c2ccccc2OC)cc1
inactive: [1] 10.6% | [2] 7.05% | [3] 9.3% | [4] 21.1% | [5] 20.4% | [6] 3.95%

Cc1ccc(S(=O)(=O)N=Nc2c(O)[nH]c3c(Cl)cc(Cl)cc23)cc1
inactive: [1] -11.8% | [2] -18.8% | [3] 4.65% | [4] -1.2% | [5] -22.4% | [6] 23.2%

CC(=O)Oc1nc2ccccc2n1C(C)=O
inactive: [1] 15.3% | [2] 20.9% | [3] 20.6% | [4] -5.1% | [5] 39.5% | [6] 5.55%

O=C(Nc1ccccc1Cl)Nc1cccc2ccccc12
inactive: [1] 15.2% | [2] 1.3% | [3] 17.8% | [4] -1.6% | [5] 4.55% | [6] 8.65%

N#Cc1c(-c2ccccc2)cc(-c2ccc(N)cc2)[nH]c1=O
inactive: [1] 26.5% | [2] 3.65% | [3] 13.2% | [4] 33.4% | [5] 11.6% | [6] 20.3%

O=C(Cc1ccccc1)N/N=C(/c1nc2ccc([N+](=O)[O-])cc2[nH]c1=O)C(O)c1ccco1 (stereo unspecified)
inactive: [1] -0.95% | [2] -9.75% | [3] -4.85% | [4] -79.2% | [5] -6.25% | [6] -2.8%

CC(C(=O)c1ccc(Cl)cc1)C1=NC2NN(c3ccccc3)C(=O)C2=C1C(C)C(=O)c1ccc(Cl)cc1 (stereo unspecified)
inactive: [1] 10.5% | [2] -12.3% | [3] 6% | [4] -0.3% | [5] 1.8% | [6] 3.25%

CCC(/C=N\NC(=O)CCCC(=O)N/N=C/C(CC)CC)CC
inactive: [1] -0.5% | [2] -8.5% | [3] -18.6% | [4] 5.65% | [5] 5.8% | [6] -0.35%

C=CCC12CCC(=O)[C@@]1(C)CC=C(O)C2=O (stereo partly specified)
inactive: [1] 8.6% | [2] -2.8% | [3] 17.2% | [4] -18.2% | [5] 0.6% | [6] 0.9%

C(=C/c1ccc(-c2ccccc2)cc1)/c1ccc(-c2ccccc2)cc1
inactive: [1] -4.5% | [2] -13.4% | [3] 11.2% | [4] -23.3% | [5] 24.4% | [6] -2.45%

CCc1ccccc1OCC(O)CO (stereo unspecified)
inactive: [1] -21.9% | [2] -2.45% | [3] -6.2% | [4] -11.5% | [5] -8.85% | [6] 27.8%

COC(=O)c1ccccc1C1CN=NC12Cc1c(ccc3c1CCC3)C2=O (stereo unspecified)
inactive: [1] -4.35% | [2] -5.95% | [3] -15.1% | [4] -9.7% | [5] 27.9% | [6] -0.85%

CCC(CC)NCCCNc1cc(OC)cc2cccnc12
inactive: [1] 20.8% | [2] 33.6% | [3] 53.8% | [4] 4.65% | [5] 30.9% | [6] 48.6%

O=C(Nc1nc(=S)c2c(ncn2CCO)[nH]1)c1ccccc1
inactive: [1] 4.95% | [2] -14% | [3] 8.6% | [4] 12.9% | [5] 4.7% | [6] -0.7%

CC1(CO)COC(=O)C(C)(C2(C)NC(C)(CO)COC2=O)N1 (stereo unspecified)
inactive: [1] 3.6% | [2] -17.6% | [3] -17.6% | [4] 13.1% | [5] -24.2% | [6] 4.05%

O=C(O)C1C(C(=O)O)C1c1ncnc2nc[nH]c12 (stereo unspecified)
inactive: [1] -0.95% | [2] -13.7% | [3] -4.95% | [4] -26.8% | [5] -17.8% | [6] 7.4%

Cn1c2ccccc2c2nnc(N/N=C/c3cccnc3)nc21
inactive: [1] -39.1% | [2] -36.5% | [3] -17.4% | [4] -44.6% | [5] -5.05% | [6] -5.7%

CC1=NC(=O)C(C)(c2ccccc2)N1CCc1ccccc1 (stereo unspecified)
inactive: [1] -0.05% | [2] 8.4% | [3] -8.75% | [4] -16.9% | [5] -10.6% | [6] -28.6%

Oc1c(CNCc2ccccc2)cc(CNCc2ccccc2)c(O)c1CNCc1ccccc1
inactive: [1] 5.3% | [2] 8.85% | [3] -4.8% | [4] 3.2% | [5] 17.3% | [6] -14.8%

N#Cc1cc(C#N)c(N)nc1N
inactive: [1] 14.1% | [2] 6.35% | [3] 1.8% | [4] 13.4% | [5] -1.25% | [6] -5.7%

O=C(N=Nc1c(O)[nH]c2c(Cl)cc(Cl)cc12)C(=O)Nc1cccc(C(F)(F)F)c1
inactive: [1] -8.85% | [2] -14% | [3] -24.6% | [4] 13.8% | [5] -23.8% | [6] -14%

CCOC(=O)c1nc2ccc(C(F)(F)F)cc2nc1Nc1cc(OC)c(OC)c(OC)c1
inactive: [1] -33.4% | [2] -17.4% | [3] -30.8% | [4] 2.85% | [5] -13.6% | [6] -11.1%

O=C(NNC(=O)Nc1ccccc1)Nc1ccccc1
inactive: [1] -0.8% | [2] -16.7% | [3] -0.95% | [4] -12.9% | [5] -3.2% | [6] -7%

N#Cc1ccc(NC(=NCC(=O)O)Nc2ccc3ccccc3c2)cc1
inactive: [1] -16.2% | [2] -30.6% | [3] -14.6% | [4] 25.8% | [5] -26.3% | [6] 8.25%

CC(C#N)Nc1ccc(Oc2ccc(C(C)(C)c3ccc(Oc4ccc(NC(C)C#N)cc4)cc3)cc2)cc1 (stereo unspecified)
inactive: [1] 6.25% | [2] -2.6% | [3] -8.3% | [4] 7.1% | [5] -23.6% | [6] -40.1%

CCOC(=O)CSc1ncnc2nc[nH]c12
inactive: [1] 31.2% | [2] -9.35% | [3] -6% | [4] 6.25% | [5] 17% | [6] 9.75%

OCC(O)C(O)Cc1cnc(C(O)C(O)C(O)CO)cn1 (stereo unspecified)
inactive: [1] 6.65% | [2] 5.65% | [3] -6.95% | [4] -20.2% | [5] -9.45% | [6] 6.4%

CC(=O)N(C(=O)CC(=O)N/N=C\c1ccc(Br)c(N(CCC#N)CCC#N)c1)c1ccc(Cl)cc1
inactive: [1] 7.7% | [2] 0.6% | [3] 8.1% | [4] -7.8% | [5] 6.2% | [6] -3.35%

OCCNNCCO
inactive: [1] 13.3% | [2] 1.05% | [3] -14.7% | [4] -8.85% | [5] 15.1% | [6] 1.9%
